Results reported in the supplement of paper PMC11732987, “Enantioselective OTUD7B fragment discovery through chemoproteomics screening and high-throughput optimisation” (Communications Chemistry, 2025).

Experiments:
Assay in all cases: log2 ratio of Biotin-Ahx-Ub-VS probe labelling (fragment/DMSO); higher = less target engagement (more negative = stronger competition), active = hit call of the paper (q ≤ 0.05, log2 ratio ≤ -1)
Conditions in all cases: compound concentration: 200 uM; treatment time: 3 h
USP19 = biological target: T1, USP19 (UniProt O94966)
T1 sequence (whole entry): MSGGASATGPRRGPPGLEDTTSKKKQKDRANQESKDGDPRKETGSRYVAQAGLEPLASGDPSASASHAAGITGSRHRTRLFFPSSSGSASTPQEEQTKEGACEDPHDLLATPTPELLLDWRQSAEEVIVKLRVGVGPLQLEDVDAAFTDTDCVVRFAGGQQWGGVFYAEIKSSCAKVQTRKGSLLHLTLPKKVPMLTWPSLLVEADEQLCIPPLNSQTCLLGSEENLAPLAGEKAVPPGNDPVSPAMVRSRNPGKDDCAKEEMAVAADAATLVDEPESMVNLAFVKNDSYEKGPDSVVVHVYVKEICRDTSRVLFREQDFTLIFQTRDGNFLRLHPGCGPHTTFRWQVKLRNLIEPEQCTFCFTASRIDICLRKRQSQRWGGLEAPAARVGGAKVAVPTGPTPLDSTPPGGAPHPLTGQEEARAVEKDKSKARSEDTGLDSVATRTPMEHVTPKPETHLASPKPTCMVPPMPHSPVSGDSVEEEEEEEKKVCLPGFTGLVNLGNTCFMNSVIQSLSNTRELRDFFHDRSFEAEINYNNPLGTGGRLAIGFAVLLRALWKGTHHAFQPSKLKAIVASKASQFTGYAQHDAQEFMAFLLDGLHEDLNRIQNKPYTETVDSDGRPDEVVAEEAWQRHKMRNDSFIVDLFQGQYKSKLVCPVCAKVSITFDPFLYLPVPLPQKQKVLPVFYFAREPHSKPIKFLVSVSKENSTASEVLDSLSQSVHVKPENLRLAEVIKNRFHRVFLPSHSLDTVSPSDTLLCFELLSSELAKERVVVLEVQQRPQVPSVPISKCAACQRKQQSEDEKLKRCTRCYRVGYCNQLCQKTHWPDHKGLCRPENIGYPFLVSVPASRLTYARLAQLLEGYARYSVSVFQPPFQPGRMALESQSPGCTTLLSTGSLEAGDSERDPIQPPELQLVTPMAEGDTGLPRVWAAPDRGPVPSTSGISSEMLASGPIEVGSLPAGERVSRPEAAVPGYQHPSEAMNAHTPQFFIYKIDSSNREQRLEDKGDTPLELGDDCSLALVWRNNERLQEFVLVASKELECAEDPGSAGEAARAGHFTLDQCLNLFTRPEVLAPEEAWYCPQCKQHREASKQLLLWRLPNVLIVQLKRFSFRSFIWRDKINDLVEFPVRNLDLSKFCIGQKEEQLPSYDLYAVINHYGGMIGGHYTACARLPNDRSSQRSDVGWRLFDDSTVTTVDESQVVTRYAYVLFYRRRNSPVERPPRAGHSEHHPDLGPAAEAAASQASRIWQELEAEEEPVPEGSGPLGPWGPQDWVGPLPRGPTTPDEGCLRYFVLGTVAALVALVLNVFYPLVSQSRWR
Summary of the method: (§1)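 HEK293T lysate, 495 µg per sample in Tris/CHAPS/IGEPAL buffer with protease inhibitors, was treated in triplicate with fragment at 200 µM or vehicle for 3 h and then with Biotin-Ahx-Ub-VS at 0.5 µM final for 1 h. Labelled DUBs were NeutrAvidin-enriched, digested with LysC and trypsin, and run by diaPASEF LC-MS/MS. Spectronaut label-free quantities were global-median-normalised, and values are average log2 fragment/vehicle ratios by unpaired t-test on proteins with ≥2 unique peptides.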

USP22 = biological target: T2, USP22 (UniProt Q9UPT9)
T2 sequence (whole entry): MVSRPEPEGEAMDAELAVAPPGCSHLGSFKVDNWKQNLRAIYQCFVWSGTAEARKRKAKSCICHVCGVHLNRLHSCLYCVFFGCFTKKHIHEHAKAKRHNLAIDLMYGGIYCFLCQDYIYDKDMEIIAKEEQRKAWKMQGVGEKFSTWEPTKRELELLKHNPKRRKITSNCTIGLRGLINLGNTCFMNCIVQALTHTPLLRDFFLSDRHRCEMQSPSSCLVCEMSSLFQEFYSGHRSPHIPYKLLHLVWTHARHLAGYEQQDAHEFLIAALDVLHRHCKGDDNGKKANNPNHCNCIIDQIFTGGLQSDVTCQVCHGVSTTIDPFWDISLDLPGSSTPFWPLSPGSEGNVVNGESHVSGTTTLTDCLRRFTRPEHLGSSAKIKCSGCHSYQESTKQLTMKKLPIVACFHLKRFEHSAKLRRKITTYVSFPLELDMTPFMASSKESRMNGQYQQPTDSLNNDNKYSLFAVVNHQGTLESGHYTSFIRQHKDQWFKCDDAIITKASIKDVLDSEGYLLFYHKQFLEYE
Summary of the method: as §1

USP24 = USP24 (UniProt Q9UPU5)
Chain of USP24 (Q9UPU5 whole entry): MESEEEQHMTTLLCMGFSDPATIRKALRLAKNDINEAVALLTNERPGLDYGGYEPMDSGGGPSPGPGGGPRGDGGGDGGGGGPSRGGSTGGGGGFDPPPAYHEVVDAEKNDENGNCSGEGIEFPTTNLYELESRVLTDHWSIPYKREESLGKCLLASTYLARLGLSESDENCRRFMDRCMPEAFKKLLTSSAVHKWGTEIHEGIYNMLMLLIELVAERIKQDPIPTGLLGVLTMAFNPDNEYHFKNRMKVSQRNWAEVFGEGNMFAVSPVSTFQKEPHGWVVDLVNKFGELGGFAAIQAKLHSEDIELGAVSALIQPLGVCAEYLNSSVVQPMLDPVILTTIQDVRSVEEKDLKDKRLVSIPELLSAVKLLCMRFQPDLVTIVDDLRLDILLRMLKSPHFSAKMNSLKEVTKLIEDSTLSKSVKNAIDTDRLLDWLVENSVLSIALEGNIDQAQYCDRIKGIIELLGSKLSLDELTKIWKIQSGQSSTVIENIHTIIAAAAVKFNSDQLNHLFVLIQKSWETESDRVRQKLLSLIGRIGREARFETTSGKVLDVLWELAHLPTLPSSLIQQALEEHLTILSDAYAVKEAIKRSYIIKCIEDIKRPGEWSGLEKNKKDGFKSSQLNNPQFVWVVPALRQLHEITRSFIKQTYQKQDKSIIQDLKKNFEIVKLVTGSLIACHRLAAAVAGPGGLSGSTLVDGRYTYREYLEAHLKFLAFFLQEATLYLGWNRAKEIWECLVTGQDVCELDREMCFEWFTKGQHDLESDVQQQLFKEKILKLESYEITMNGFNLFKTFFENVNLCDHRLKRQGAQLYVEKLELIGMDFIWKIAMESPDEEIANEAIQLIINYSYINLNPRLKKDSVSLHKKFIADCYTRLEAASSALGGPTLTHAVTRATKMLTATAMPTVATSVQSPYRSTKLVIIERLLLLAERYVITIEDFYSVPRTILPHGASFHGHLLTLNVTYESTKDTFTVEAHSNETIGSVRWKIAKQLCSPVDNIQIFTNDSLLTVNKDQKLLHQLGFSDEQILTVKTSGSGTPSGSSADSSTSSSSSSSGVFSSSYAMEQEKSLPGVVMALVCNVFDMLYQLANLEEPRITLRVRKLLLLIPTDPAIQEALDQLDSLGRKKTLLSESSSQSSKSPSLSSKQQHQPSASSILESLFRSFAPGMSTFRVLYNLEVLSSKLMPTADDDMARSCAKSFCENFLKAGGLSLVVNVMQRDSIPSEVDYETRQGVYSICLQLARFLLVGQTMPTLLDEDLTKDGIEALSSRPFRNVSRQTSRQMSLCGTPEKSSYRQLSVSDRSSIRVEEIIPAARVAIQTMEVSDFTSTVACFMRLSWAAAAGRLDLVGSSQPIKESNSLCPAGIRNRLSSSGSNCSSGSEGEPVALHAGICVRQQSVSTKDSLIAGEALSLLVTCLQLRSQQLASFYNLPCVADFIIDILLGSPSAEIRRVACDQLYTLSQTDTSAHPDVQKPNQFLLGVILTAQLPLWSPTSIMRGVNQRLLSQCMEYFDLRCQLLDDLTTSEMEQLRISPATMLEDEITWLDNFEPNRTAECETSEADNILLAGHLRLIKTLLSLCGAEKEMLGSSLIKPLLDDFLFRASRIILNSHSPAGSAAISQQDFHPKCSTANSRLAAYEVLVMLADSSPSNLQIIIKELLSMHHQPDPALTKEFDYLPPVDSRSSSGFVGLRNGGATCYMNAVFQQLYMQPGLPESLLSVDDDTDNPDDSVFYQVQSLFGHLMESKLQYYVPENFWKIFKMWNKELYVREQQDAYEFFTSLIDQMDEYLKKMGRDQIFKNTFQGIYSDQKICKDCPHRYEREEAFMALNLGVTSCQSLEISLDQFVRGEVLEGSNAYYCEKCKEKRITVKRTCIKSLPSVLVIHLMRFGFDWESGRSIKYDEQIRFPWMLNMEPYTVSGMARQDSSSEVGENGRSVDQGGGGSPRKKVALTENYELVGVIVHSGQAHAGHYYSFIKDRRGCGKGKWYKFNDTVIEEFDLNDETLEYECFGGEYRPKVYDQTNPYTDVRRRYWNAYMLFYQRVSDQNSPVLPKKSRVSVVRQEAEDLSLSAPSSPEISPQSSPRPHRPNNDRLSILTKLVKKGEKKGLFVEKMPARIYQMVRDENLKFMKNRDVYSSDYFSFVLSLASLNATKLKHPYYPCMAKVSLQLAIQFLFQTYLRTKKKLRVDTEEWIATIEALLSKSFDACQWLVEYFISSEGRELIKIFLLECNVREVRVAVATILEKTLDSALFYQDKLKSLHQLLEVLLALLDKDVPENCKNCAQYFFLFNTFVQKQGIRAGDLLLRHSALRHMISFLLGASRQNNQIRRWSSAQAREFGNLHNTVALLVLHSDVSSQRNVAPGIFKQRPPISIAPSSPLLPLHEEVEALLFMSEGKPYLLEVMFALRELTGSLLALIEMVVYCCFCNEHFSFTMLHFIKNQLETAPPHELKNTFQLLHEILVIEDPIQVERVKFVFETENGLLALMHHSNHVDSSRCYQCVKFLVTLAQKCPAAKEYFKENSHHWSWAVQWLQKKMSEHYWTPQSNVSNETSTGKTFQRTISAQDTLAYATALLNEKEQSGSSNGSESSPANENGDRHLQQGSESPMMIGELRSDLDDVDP
Summary of the method: as §1

USP25 = biological target: T3, USP25 (UniProt Q9UHP3)
T3 sequence (whole entry): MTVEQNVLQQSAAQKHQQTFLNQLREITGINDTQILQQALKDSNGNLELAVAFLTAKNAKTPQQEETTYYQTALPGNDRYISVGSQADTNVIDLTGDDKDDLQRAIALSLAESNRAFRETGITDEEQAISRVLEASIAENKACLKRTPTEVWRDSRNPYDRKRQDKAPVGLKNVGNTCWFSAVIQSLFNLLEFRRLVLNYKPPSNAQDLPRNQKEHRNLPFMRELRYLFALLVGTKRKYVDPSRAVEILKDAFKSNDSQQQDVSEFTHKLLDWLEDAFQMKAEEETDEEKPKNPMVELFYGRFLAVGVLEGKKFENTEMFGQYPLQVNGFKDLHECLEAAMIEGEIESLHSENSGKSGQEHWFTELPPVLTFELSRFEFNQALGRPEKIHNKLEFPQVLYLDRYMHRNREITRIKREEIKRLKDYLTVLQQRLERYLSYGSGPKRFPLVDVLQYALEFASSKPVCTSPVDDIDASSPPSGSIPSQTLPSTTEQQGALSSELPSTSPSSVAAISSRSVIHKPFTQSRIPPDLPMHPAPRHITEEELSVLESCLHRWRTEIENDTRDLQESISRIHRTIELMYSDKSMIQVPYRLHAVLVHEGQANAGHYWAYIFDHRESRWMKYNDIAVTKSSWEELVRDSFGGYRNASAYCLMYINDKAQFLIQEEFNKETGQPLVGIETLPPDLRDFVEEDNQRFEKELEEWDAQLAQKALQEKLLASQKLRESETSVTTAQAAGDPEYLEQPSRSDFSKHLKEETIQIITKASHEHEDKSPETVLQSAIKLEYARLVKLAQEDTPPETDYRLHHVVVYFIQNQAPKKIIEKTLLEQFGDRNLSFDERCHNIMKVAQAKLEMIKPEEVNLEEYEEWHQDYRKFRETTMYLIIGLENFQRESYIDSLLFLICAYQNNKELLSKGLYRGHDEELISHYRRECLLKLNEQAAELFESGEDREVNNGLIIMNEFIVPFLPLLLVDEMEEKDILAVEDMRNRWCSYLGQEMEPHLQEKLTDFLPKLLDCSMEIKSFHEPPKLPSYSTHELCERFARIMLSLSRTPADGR
Summary of the method: as §1

USP28 = biological target: T4, USP28 (UniProt Q96RU2)
T4 sequence (whole entry): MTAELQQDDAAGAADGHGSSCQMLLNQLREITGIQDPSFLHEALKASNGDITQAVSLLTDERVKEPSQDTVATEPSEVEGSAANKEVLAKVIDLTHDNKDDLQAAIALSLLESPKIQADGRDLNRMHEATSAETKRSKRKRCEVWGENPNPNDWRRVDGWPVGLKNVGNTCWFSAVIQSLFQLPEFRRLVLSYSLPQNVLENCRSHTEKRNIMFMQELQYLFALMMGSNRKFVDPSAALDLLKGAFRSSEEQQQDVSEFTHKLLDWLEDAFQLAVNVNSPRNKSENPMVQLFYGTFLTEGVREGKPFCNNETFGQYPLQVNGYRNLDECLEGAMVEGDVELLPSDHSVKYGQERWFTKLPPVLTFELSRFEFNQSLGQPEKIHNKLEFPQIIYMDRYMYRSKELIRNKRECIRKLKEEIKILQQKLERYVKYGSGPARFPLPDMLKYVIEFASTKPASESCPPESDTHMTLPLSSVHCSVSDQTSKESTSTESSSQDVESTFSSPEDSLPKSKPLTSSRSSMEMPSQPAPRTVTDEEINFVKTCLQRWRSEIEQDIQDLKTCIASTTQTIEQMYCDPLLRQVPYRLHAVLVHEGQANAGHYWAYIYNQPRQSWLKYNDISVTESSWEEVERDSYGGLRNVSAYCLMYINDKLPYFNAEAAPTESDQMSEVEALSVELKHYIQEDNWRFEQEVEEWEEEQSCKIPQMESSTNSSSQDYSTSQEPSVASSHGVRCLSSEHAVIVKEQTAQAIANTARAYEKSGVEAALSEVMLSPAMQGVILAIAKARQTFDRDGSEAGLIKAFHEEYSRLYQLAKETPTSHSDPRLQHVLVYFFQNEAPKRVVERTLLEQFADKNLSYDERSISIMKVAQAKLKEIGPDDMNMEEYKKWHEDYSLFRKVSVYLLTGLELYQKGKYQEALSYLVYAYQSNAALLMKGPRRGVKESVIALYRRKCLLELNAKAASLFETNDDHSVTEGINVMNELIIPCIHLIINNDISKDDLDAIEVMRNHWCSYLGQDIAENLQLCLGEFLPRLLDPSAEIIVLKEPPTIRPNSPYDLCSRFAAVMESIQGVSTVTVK
Summary of the method: as §1

Measured: log2 ratio of Biotin-Ahx-Ub-VS probe labelling

Cl.Cn1ncc2c1CC(NC(=O)CCl)CC2 (stereo not given)
inactive: USP19 0.0381 | USP22 0.0984 | USP24 0.0406 | USP25 -0.321 | USP28 -0.758
